Shiga toxin inh: blocks Shiga toxin action in Vero cells | AID 2315 | inhibition, % at 38.7 µM | hit rate 9.2% among 290,000 | Vero cells, Shiga toxin protein synthesis inhibition reporter; in the data active means inhibition mostly above about 28%, no sharp cut-off; inactive means mostly below about 43%; further: 0% is about no effect
Giardia FBPA inh: inhibitors of Giardia lamblia fructose-1,6-bisphosphate aldolase | A8B2U2 | hit rate 0.71% among 290,000 | AID 2451 | purified Giardia FBPA | Potency, µM (doses to about 59.6 µM), without a hit: top-dose activity, negative = inhibition, usual class: inhibitors; further: potency means the concentration at half of the fitted maximal effect; on the % scale 0 is the no-effect control and ±100 the full control effect; nearly all actives have a fitted effect of over 55% in size
Target sequence (A8B2U2 whole entry, looked up): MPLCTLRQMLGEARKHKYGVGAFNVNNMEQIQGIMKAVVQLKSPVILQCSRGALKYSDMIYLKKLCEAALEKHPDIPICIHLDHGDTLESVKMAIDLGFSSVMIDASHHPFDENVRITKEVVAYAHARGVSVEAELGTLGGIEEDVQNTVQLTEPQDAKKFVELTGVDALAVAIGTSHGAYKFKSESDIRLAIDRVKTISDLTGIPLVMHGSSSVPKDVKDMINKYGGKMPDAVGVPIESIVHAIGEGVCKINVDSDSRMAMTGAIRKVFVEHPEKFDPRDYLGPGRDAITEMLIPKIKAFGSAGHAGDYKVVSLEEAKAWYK
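40 nM FBPA preincubated 10 min at RT with compound (up to 57.5 uM final), then substrate plus GAPDH/TPI/NAD/arsenate coupling and diaphorase/resazurin added. Fluorescence read after 20 min at RT, 525/598 nm.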
LmPK inhibitor: inhibitors of Leishmania mexicana pyruvate kinase | hit rate 0.37% among 290,000 | purified LmPK, Kinase-Glo ATP luminescence, 1 h | Q27686 | Potency, µM (titrated, usually from 57.5 µM), without a hit: top-dose activity change, negative = inhibition, usual class: inhibitors | AID 1721; further: potency means the concentration at half of the fitted maximal effect; on the % scale 0 is the no-effect control and ±100 the full control effect
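ATP generated from ADP (0.1 mM) and PEP (0.5 mM) by 0.1 nM LmPK over 1 h at room temperature (pH 7.2 imidazole buffer) was detected by coupled luciferase luminescence. Values were normalized to uninhibited and no-enzyme wells.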
RE007 growth inh: less growth of the S. pombe RE007 Vpr strain | S. pombe RE007 Vpr strain, BacTiter-Glo ATP luminescence, 24 h | Potency, µM (top dose mostly 92.2 µM), for inactives: at the highest dose activity change, negative = less growth, most hits filed as inhibitors | hit rate 0.21% among 360,000 | AID 651644; active means well fitted falling curve with a large enough effect; inconclusive means small, poorly fitted or top-dose-only effect; inactive means no such curve, though single readings can be large or run the other way; further: potency means the concentration at half of the fitted maximal effect; on the % scale 0 is the no-effect control and ±100 the full control effect; nearly all actives have a fitted effect of over 50% in size
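Fission yeast strain RE007, carrying one chromosomally integrated HIV-1 vpr copy, was seeded at OD 0.01 in PMG+AL medium with 23 nL pinned compound. After 24 h at 30 °C and 99% humidity, viability was read by BacTiter-Glo luminescence.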
TbPYK inhibitor: blocks Trypanosoma brucei pyruvate kinase. Q57TT1. hit rate 0.12% among 410,000. Potency, µM (highest dose often 76.8 µM), without a hit: top-dose activity, negative = inhibition, usual class: inhibitors. TbPYK enzyme, Kinase-Glo Plus ATP luminescence, 45 min; further: potency means the concentration at half of the fitted maximal effect; on the % scale 0 is the no-effect control and ±100 the full control effect; nearly all actives have a fitted effect of over 50% in size
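T. brucei PYK with substrate was exposed to pin-transferred compounds across a concentration series, then started with 130 uM ADP (final). After 45 min at room temperature, Kinase-Glo Plus luminescence was read, normalized and curve-fitted.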
Cycloheximide cs: counter-screen for Shiga toxin inhibitors: cycloheximide protein synthesis inhibition | cell reporter, cycloheximide protein synthesis inhibition counterscreen | max response, % | hit rate 12% among 300,000; in the data active means max response mostly above about 13%, no sharp cut-off; inactive means mostly below about 14%; further: read at 38.3 µM for the half of the compounds with a filed dose; 0% is about no effect
* marks the source's active call; other numbers are inactive results; ? = inconclusive; / = no result given; + = active, no number; [ ] = another dose, or the depositor's remark. The full list was thinned out, with hits kept by preference. Unless noted, the call rests on the fitted dose curve; in most records, active means well fitted curve in the direction sought with a large enough effect; inconclusive means small, poorly fitted or top-dose-only effect, or another doubt; inactive means no such curve, though single readings can be large; an effect the other way counts as inactive or inconclusive.

SMILES	Shiga toxin inh	Giardia FBPA inh	LmPK inhibitor	RE007 growth inh	TbPYK inhibitor	Cycloheximide cs
Cc1sc2c(c1C)CN(C1CC(C)(C)NC(C)(C)C1)CN2C(=O)c1ccco1	44.0*	0.2%	-4.2%	/	/	22.8*
c1ccc(-c2nnc(CSc3ccc4c(c3)OCCO4)o2)cc1	28.5*	0.3%	2.1%	-24.2%	0.6%	18.9*
CCOc1ccc(OCC)c(NC(=O)Cn2ncc3c4ccccc4n(Cc4ccccc4)c3c2=O)c1	/	/	/	/	-0.9%	/
CCC(=O)N(CC)C1=C(O)c2ccccc2C(=O)C1=O	-9.0	7.92µM*	25.1µM*	?	?	0.9
CC(C)(C)c1cc(NC(=O)C2CCCO2)no1 (stereo unspecified)	47.2*	4.2%	3.3%	-7.1%	-9.7%	32.5*
O=C(Nc1nccs1)c1ccc(-c2cccc([N+](=O)[O-])c2)o1	28.1	3.3%	-13.5%	-20.9%	-3.4%	23.5*
O=c1nccc(N/N=C/c2ccccc2)[nH]1	36.7*	?	-4.5%	-1.3%	-13.9%	37.3*
CC(=O)c1c(C)[nH]c(C(=O)CSc2ccc(F)cc2)c1C	97.8*	0.5%	-3.1%	-7.4%	0.0%	49.4*
CC(=O)Nc1ccc(C(=O)OCCC(C)C)cc1	84.2*	11.6%	3.3%	10.5%	3.0%	24.2*
O=C(Cc1nc2ccccc2[nH]c1=O)c1ccccc1	68.9*	-5.9%	-16.9%	9.6%	-2.1%	51.1*
Cc1ccc(-c2nc3cc(Cl)ccc3o2)cc1NC(=O)c1cc([N+](=O)[O-])ccc1N1CCOCC1	/	/	/	/	2.6%	/
CCNCCNC(=O)c1c(O)c2c([nH]c1=O)CCCC2	-14.2	11.1%	-5.3%	-8.2%	4.7%	0.8
COC(=O)c1ccc2ccccc2n1	/	/	/	6.2%	1.8%	/
CCSc1nnc(NC(=O)c2c(C)noc2C)s1	17.7	-25.3%	-8.1%	-7.5%	1.6%	16.4*
Nc1cc(Cl)ccc1C(=O)OCC(=O)N1CCCCCC1	/	/	/	-2.7%	-5.5%	/
CCOc1c2ccoc2nc2c(OC)c(OC)ccc12	17.6	-17.9%	3.4%	-19.8%	3.2%	17.7*
Cc1ccc(-c2csc(N)n2)s1	49.9	-28.8%	-0.3%	-21.1%	-5.9%	22.6*
CCOC(=O)c1c(C)[nH]c2c1cc(O)c1ccccc12	65.2*	?	3.1%	-15.6%	0.4%	33.5*
COc1ccc(Br)cc1S(=O)(=O)NCCc1cccs1	/	/	/	-20.1%	0.6%	/
Cc1ccc(Cn2ncn(-c3ccccc3)c2=O)cc1	29.7	1.3%	-1.8%	-15.1%	0.0%	18.6*
O=C(CN1CCCCC1)N/N=C/c1cc2ccccc2nc1Cl	29.2	5.2%	0.8%[11.5 µM]	-12.9%	-1.1%	13.6
C/C(=N\NC(=O)c1ccoc1C)c1cccnc1	0.0	3.0%	-23.5%	-1.9%	-3.4%	42.1*
CN(C)c1oc(-c2ccc(OCc3ccccc3)cc2)nc1C#N	49.1*	-2.3%	0.2%	6.4%	-1.8%	31.2*
COc1ccccc1-c1nc2ccccc2nc1-c1ccccc1OC	-9.9	2.2%	4.7%	-0.2%	3.4%	-2.8
COc1cccc(Cn2c(=O)n(-c3cccc(Cl)c3C)c(=O)c3c4c(sc32)CN(C(C)=O)CC4)c1	/	/	/	/	0.5%	/
SMILES	Shiga toxin inh	Giardia FBPA inh	LmPK inhibitor	RE007 growth inh	TbPYK inhibitor	Cycloheximide cs
CCOc1ccc(CNCc2c(C(=O)O)n(Cc3ccc(OC)cc3)c3ccccc23)cc1	/	/	/	/	0.9%	/
O=C(Nc1ccc(Br)cc1F)c1cccnc1	86.1*	4.7%	-4.4%	1.1%	-3.5%	15.3
Cc1ccc(NC(=O)c2ccc(OC(=O)COc3ccc(Cl)cc3C)cc2)cc1	14.7	-0.9%	-1.9%	6.6%	0.8%	45.8*
CCc1ccccc1NC(=O)CN1CCN(C(=O)CCC(=O)N2CCC(c3ccccc3)=N2)CC1	/	/	/	21.2%	-4.1%	/
CCCCSCc1nc2nc(Cl)c(Cl)nc2[nH]1	/	/	/	-15.3%	0.7%	/
O=C(Nc1ccc(Cl)cc1-c1nc2ccccc2s1)c1ccco1	78.9*	-0.2%	1.3%	0.0%	2.4%	13.3
O=C(CSc1nnnn1-c1ccc2c(c1)OCCO2)OC1CCCCC1	102.4*	-0.7%	4.4%	-10.9%	1.2%	33.8*
CCC(C)NC(=O)c1ccc(CSCc2ccc(Cl)cc2)o1 (stereo unspecified)	1.9	5.4%	1.9%	-13.4%	-1.1%	-0.5
CCOC(=O)c1sc(NC(=S)NC(=O)C2CCCC2)cc1C	10.3*	-14.9%	1.0%	3.3%	-0.6%	11.1
Cc1cc(=O)oc2cc(OCC(=O)Nc3c(C)n(C)n(-c4ccccc4)c3=O)c(Cl)cc12	/	/	/	-4.0%	2.1%	/
CC(C)c1ccc(CNCCSc2nnnn2-c2ccccc2)cc1	/	/	/	/	5.1%	/
O=C(Nc1ccc2nc(SCC(=O)N3CCOCC3)sc2c1)c1cccc(Br)c1	/	/	/	/	5.5%	/
Clc1cccc(CSc2nnc(-c3cccnc3)n2Cc2ccco2)c1	-4.9	-18.8%	5.7%	-4.3%	-14.0%	-3.5
C[C@]12C[C@@](C)(C=C1/C=C/c1ccc(C(F)(F)F)cc1)C(=O)C[C@H]2c1ccc(C(F)(F)F)cc1	/	0.0%	/	/	/	/
O=C(CSc1nnc(COc2ccccc2Cl)o1)Nc1ccccc1	/	/	/	-0.6%	-5.7%	/
COc1ccccc1N1C(=O)CC(N(O)c2ccccc2)C1=O (stereo unspecified)	1.9	0.1%	1.0%	4.8%	-0.3%	-1.3
CC1CCCCC1NC(=O)COC(=O)c1ccc2c(c1)NC(=O)CS2 (stereo unspecified)	/	/	/	1.1%	2.0%	/
COc1ccc(/C=C/C(=O)C(C(N)=O)=C2SCCS2)cc1	49.2*	4.2%	-1.0%	-3.0%	-3.4%	31.1*
COc1ccc(Cl)cc1NC(=O)C1CCN(S(=O)(=O)c2ccc3c(c2)CCCN3C(=O)C2CCC2)CC1	/	/	/	/	0.0%	/
CCC(=O)N1CCc2cc(Br)cc(S(=O)(=O)CCC(=O)N3CCN(c4ccccc4OC)CC3)c21	/	/	/	/	-3.1%	/
O=C(Cn1cc(Cl)ccc1=O)c1ccc(Cl)cc1	-95.3	1.4%	0.5%	-4.9%	-4.8%	16.1*
O=C(NCc1ccc(-c2nc3ccccc3s2)cc1)c1ccc(Br)o1	39.5*	5.0%	-4.0%	41.3%	-9.1%	27.7*
Cc1ccccc1NC(=O)Nc1ccccc1Br	37.5	4.8%	4.3%	-1.4%	3.4%	4.8
COc1cc(NC(=O)CCCOc2cc(=O)n(C)c3ccccc23)cc(OC)c1OC	/	/	/	/	-1.8%	/

Screens from PubChem BioAssay.
